# Assay results as given in PubChem BioAssay AID540256 (National Center for Advancing Translational Sciences (NCATS), 2011).
# About 3,700 (1.2%) of roughly 300,000 compounds were called active. Entries that show only a call come without a potency. About 20% were inconclusive and are not listed. This is one part of a sample in which actives are shown more often than they occur. The call rests on the fitted dose curve; tested in HEK293 cells.
# Experiment: qHTS for Inhibitors of binding or entry into cells for Lassa Virus; further: nearly all actives have a fitted effect of over 50% in size
# Settings: Lassa virus pseudotype entry inhibition, cell reporter; series mostly up to 37.9 µM
# Potency means the concentration at half of the fitted maximal effect.
row,SMILES,Potency
1,CCOC(=O)c1c(NC(=O)c2ccc(S(=O)(=O)N(CC)CC)cc2)sc2c1CCCCC2,inactive
2,Cc1ccc(/C=N/NC(=O)COc2ccccc2-c2ccccc2)cc1,1.64 µM (active)
3,CC1CCC2CCCCC2N1C(=O)c1cc([N+](=O)[O-])cc([N+](=O)[O-])c1 (stereo not drawn),inactive
4,CC(=O)Nc1ccn(Cc2c(F)cccc2Cl)n1,inactive
5,CSCCC(NC(=O)COc1ccccc1)C(=O)OCc1ccc(Cl)cc1 (stereo not drawn),inactive
6,Cc1cccc(NC(=S)N2CCC(C(=O)c3ccc(F)cc3)CC2)c1,inactive
7,CC1CN(C(=S)SCC(=O)c2ccccc2)CC(C)O1 (stereo not drawn),inactive
8,Cc1cc(=O)[nH]c(SCc2ccc(Cl)cc2)n1,inactive
9,Cc1ccc(OCC(=O)N/N=C/c2ccncc2)cc1,inactive
10,COc1cc(C(c2c(NC(=O)c3ccco3)sc(C)c2C)N2CCOCC2)cc(OC)c1OC (stereo not drawn),inactive
11,O=C(Nc1ccccc1F)c1cc(S(=O)(=O)N2CCCCC2)cs1,20.6 µM (active)
12,Cn1cc(S(=O)(=O)N2CCCCCC2)cc1C(=O)N1CCN(c2ccc(F)cc2)CC1,inactive
13,CN(C)c1nc(NN)nc(Nc2ccc(F)cc2)n1,inactive
14,CCOC(=O)c1c(S(=O)(=O)Nc2cccc(Cl)c2)c(C)n(C)c1C,inactive
15,COc1ccc(N2CCN(S(=O)(=O)c3cc4c5c(c3)C(C)C(=O)N5CCC4)CC2)cc1 (stereo not drawn),inactive
16,O=C(O)C(=Cc1ccccc1[N+](=O)[O-])c1ccccc1,inactive
17,O=C(Nc1ccccc1)c1ccc2c(c1)OCCCO2,3.16 µM (active)
18,CC(C)c1cc(N=O)cc(C(C)C)c1O,inactive
19,Cc1ccc(N(CC(=O)NC2CCCCC2)C(=O)CCCC(=O)Nc2ccccn2)c(C)c1,inactive
20,COc1cccc(C(=O)OCc2cc(=O)oc3c(C)c(C)ccc23)c1OC,inactive
21,COc1ccc(-c2nc3sc(CCNC(=O)C(C)(C)C)c(C)n3n2)cc1,inactive
22,Cc1cccc(Cn2c(N3CCN(c4ccccc4)CC3)nc3c2c(=O)n(C)c(=O)n3C)c1,5.8 µM (active)
23,O=C(Nc1nncs1)c1ccccc1NS(=O)(=O)c1cccs1,inactive
24,OC(COc1ccccc1)Cn1cc(Br)cn1 (stereo not drawn),inactive
25,CC(C)NC(=O)c1ccc(Cl)cc1Cl,inactive
26,COC(=O)c1sccc1NC(=O)CC1C(=O)NCCN1C(=O)Nc1ccc(F)cc1F (stereo not drawn),inactive

row,SMILES,Potency
1,Cc1ccc(OCC(=O)N/N=C\c2ccco2)c(C)c1,inactive
2,CSc1ncccc1C(=O)NCC(c1ccco1)N1CCCCC1 (stereo not drawn),inactive
3,Cn1nnnc1SCC(=O)N1CCN(C(c2ccccc2)c2ccccc2)CC1,inactive
4,CCc1nn(CCCC(=O)Nc2ccc(C)c(C)c2)c(=O)c2cc3occc3n12,inactive
5,C(=N\Nc1ccc2ccccc2n1)/c1ccc2c(c1)OCO2,2.24 µM (active)
6,CN1CCCC(OC(=O)COc2ccc(Br)cc2)C1 (stereo not drawn),inactive
7,Cc1[nH]n(C)c(=O)c1N=Nc1ccc(S(C)(=O)=O)cc1,inactive
8,COc1ccc(N2CCN(C(=O)CCNC(=O)c3ccc(Br)cc3)CC2)cc1,inactive
9,CC1(C)N=C(N)NC(Nc2ccc(Cl)cc2)=N1,inactive
10,Cc1ccc(Nc2nc(CSc3nnc(-c4ccncc4)n3-c3ccccc3C)cs2)cc1,8.91 µM (active)
11,COc1ccc2c(c1)C(=O)Nc1cc(Cl)ccc1N2,inactive
12,COCCN(C(=O)C(C)N1C(=O)c2ccccc2C1=O)c1c(N)n(CC(C)C)c(=O)[nH]c1=O (stereo not drawn),inactive
13,c1ccc(C(=NNc2nc3ccccc3s2)c2ccccn2)cc1,12.6 µM (active)
14,O=C1CC(c2ccccc2)C(c2ccccc2)=NN1 (stereo not drawn),inactive
15,O=C(Nc1ncccc1O)c1ccc(S(=O)(=O)N2CCCC2)cc1,inactive
16,CC(Nc1ccc([N+](=O)[O-])cc1[N+](=O)[O-])c1ccccc1 (stereo not drawn),inactive
17,Cc1ccc(S(=O)(=O)N(CC(=O)N2CCc3ccccc3C2)c2cccc(Cl)c2)cc1,14.1 µM (active)
18,CCOC(=O)CN1C(C(=O)c2ccccc2)=C(OC(=O)C(C)(C)C)c2ccccc2S1(=O)=O,inactive
19,O=C(Nc1ccccc1)Oc1cccc2cccnc12,inactive
20,Cc1cccc(NC(=O)c2cccc(S(=O)(=O)N3CCCC3)c2)n1,inactive
21,COc1ccccc1C(=O)c1ccccc1C(=O)c1ccccc1,inactive
22,COCCNc1cc(-c2ccccc2)nc2cc(-c3cccc(F)c3)nn12,inactive
23,O=C(/C=C\NCC(=O)c1ccccc1)c1ccccc1,inactive
24,Cc1ccc2nc(NC(=O)C3CSC4(C)CCC(=O)N34)sc2c1 (stereo not drawn),inactive
25,N#C/C(=C\c1ccc(O)c(O)c1)C(=O)NCc1ccccc1,inactive
26,Cc1cc(C)cc(NC(=O)NC2CCCCCCC2)c1,inactive

row,SMILES,Potency
1,COc1ccc2oc(C(=O)N(CC(C)C)C3CCS(=O)(=O)C3)c(C)c2c1 (stereo not drawn),inactive
2,CCOC(=O)C(C)Sc1nc2ccccc2c(=O)n1CC1CCCCC1 (stereo not drawn),inactive
3,COc1ccc(Cn2c(C(=O)O)c(CNCCc3cccs3)c3ccc(OC)cc32)cc1,inactive
4,Cc1ccc(S(=O)(=O)n2oc(=O)c(C3CCCCC3)c2N)cc1,inactive
5,COc1ccc(C(=O)Nc2ccccc2C(=O)NCc2ccco2)cc1,inactive
6,CCNC(=S)N1CCN(c2ncccn2)CC1,inactive
7,O=C(CCl)Nc1cccc(CP(=O)(c2ccccc2)c2ccccc2)c1,7.94 µM (active)
8,O=C(NNc1nc(N2CCCC2)nc(N2CCCC2)n1)c1ccccc1,inactive
9,CC(=O)c1cccc(OCC(=O)OCC(=O)Nc2cc(S(=O)(=O)N3CCCCC3)ccc2C)c1,inactive
10,O=C(c1cc(COc2cccc(C(F)(F)F)c2)on1)N1CCSCC1,inactive
11,O=S(=O)(c1ccc(Br)cc1)c1nc(-c2ccccc2)oc1NCc1cccnc1,inactive
12,COC(=O)Nc1nc2ccc(Sc3ccccc3)cc2[nH]1,inactive
13,Nc1ccc(Oc2ccc(Cl)cc2)cc1,inactive
14,CCOc1ccccc1-c1nc(CN2CCC(C(=O)N3CCOCC3)CC2)c(C)o1,inactive
15,CN(c1ccccc1)S(=O)(=O)c1ccc(Cl)c(C(=O)OCC(N)=O)c1,inactive
16,Cc1ccc(-c2nn(-c3ccc(F)cc3)cc2C(=O)NCC(c2cccs2)N2CCOCC2)cc1 (stereo not drawn),inactive
17,CC(C)CC(=O)c1c[nH]c(C(=O)NCc2ccccc2)c1,7.94 µM (active)
18,CCCCCCn1c(CN2CCCCC2)nc2c1c(=O)n(C)c(=O)n2C,inactive
19,Fc1ccc(-n2ncc3c(Nc4ccc(Oc5ccccc5)cc4)ncnc32)cc1,inactive
20,CCOc1ccc(NC(=O)COC(=O)C2CCC(=O)N2)c([N+](=O)[O-])c1 (stereo not drawn),inactive
21,Cc1ccc(-n2c(SCC(=O)Nc3ncc(Cl)cc3Cl)nc3ccccc32)cc1,0.291 µM (active)
22,N#CCc1c[nH]c2ccc([N+](=O)[O-])cc12,inactive
23,CCN1CCC2(CC1)N=C(c1ccc(F)cc1)C(=S)N2C(=O)c1ccc(C)cc1,8.91 µM (active)
24,Cc1ccccc1NC(=O)c1cc(S(=O)(=O)N2CCOCC2)cs1,inactive
25,CCOc1ccccc1/C=N/Nc1nc2ccccc2o1,inactive
26,CCC(=O)/C(=C(/O)c1ccccc1)c1nc2ccccc2[nH]1,inactive

row,SMILES,Potency
1,COc1cc(C2C(C(=O)c3cccs3)=C(O)C(=O)N2CCN2CCOCC2)ccc1OCCC(C)C (stereo not drawn),inactive
2,Cc1cccc(N2CCN(C(=O)CCn3c(=O)c4cccn4c4cccnc43)CC2C)c1 (stereo not drawn),7.94 µM (active)
3,Cc1c(C)n(Cc2ccc(Cl)cc2)c2ccc(C(=O)NCCc3ccc(S(N)(=O)=O)cc3)cc12,inactive
4,CC(=O)Nc1ccc(S(=O)(=O)NCC(=O)OCC(=O)c2ccc[nH]2)cc1,inactive
5,CC(C)OCCCNC(=O)CN1C(=O)/C(=C/c2ccccc2F)Oc2ccccc21,inactive
6,CCc1cccc(CC)c1NC(=S)NCc1ccc2[nH]c(C)cc2c1,18.4 µM (active)
7,COc1cc2c(cc1OC)CN(C(C)C(=O)Nc1cccc(S(=O)(=O)N3CCOCC3)c1)CC2 (stereo not drawn),inactive
8,Cc1[nH]c2ccc(S(N)(=O)=O)cc2c1C,inactive
9,Cc1cc(C)cc(NC(=S)NCc2ccc(F)cc2)c1,inactive
10,Cc1ccc(NC(=S)N(CCN(C)C)Cc2cccs2)cc1C,6.31 µM (active)
11,COC(=O)c1ccc(C(=O)OC)c(NC(=S)N2CCCCC2)c1,inactive
12,NC1=NC(c2ccc([N+](=O)[O-])cc2)N(c2ccc(F)cc2)C(N)=N1 (stereo not drawn),inactive
13,N#C/C(=C/c1ccc(N2CCCCC2)o1)C(=O)NCCc1c[nH]c2ccccc12,7.08 µM (active)
14,O=C(COC(=O)c1n[nH]c2ccccc12)Nc1ccccc1Br,inactive
15,CCNC(=O)CCc1nc(-c2ccc(C(C)(C)C)cc2)no1,11.2 µM (active)
16,Cc1nn(-c2ccccc2)c(C)c1C(=O)OCC(=O)NC(=O)NC1CCCCC1,inactive
17,CN(C)S(=O)(=O)c1ccc(N2CCCC2)c(C(=O)Nc2ccc(Br)cc2F)c1,inactive
18,CCc1ccc(NS(=O)(=O)c2ccc3[nH]cc(C(=O)NCCc4cccc(C)c4)c(=O)c3c2)cc1,inactive
19,O=C(NC(Nc1nc2ccc([N+](=O)[O-])cc2s1)(C(F)(F)F)C(F)(F)F)c1ccccc1,0.92 µM (active)
20,COc1ccccc1OCc1nc2ccccc2s1,10 µM (active)
21,O=C(Nc1cc(S(=O)(=O)N2CCCCC2)ccc1Cl)C1COc2ccccc2O1 (stereo not drawn),inactive
22,COc1c(Cl)cc(Cl)cc1C(=O)Nc1cccc2cccnc12,inactive
23,CCNC(=O)CCc1nc(-c2ccc(C)cc2)no1,inactive
24,COc1ccc(C/C(N)=N/OC(=O)c2ccco2)cc1OC,inactive
25,Cn1cc(C2OC(=O)c3ccccc32)c2ccccc21 (stereo not drawn),inactive
